Source: PubChem BioAssay AID2685 (National Center for Advancing Translational Sciences (NCATS), 2010)
Among all 320,000 compounds or so, about 2,100 (0.66%) were called active. Not shown: some 53% with an inconclusive outcome. The call rests on the fitted dose curve; in most records, active means well fitted inhibition curve with a large enough effect in the signal ratio, with a control signal flat (not every such curve was filed as active); inconclusive means small, poorly fitted or top-dose-only effect, or effect the other way, or a change in a side signal; inactive means flat fitted curve, though single readings scatter; the % refers to the signal ratio. The entries come from a sample that favours actives as a whole.

Test: qHTS Assay for Lipid Storage Modulators in Drosophila S3 Cells;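 on cell number change: cells counted by Cell Tracker Red CMTPX staining in the red channel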; on lipid storage change, negative = inhibition: on the % scale 0 is the no-effect control and ±100 the full control effect
Conditions: BODIPY lipid droplet fluorescence, 18-24 h, cells fed with added oleic acid; cell number change: measured here: cell count max response; series mostly up to 46.1 µM; lipid storage change, negative = inhibition: at the top concentration
Procedure, shortened: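 Drosophila S3 cells loaded with oleic acid (400 uM, as added) and compounds at several concentrations; lipid droplets imaged by 488-nm laser-scanning cytometry, 500–530 nm intensity and object ratio to cell channel. Percent activity normalized to 20 uM Triacsin C.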
Potency means the concentration at half of the fitted maximal effect.

SMILES | lipid storage change, negative = inhibition | cell number change | Potency | outcome
COc1ccc([C@H]2CC(=O)C=C(c3ccc4c(c3)OCO4)C2)cc1 | -9.07% (inactive) | 2.65% | – | –
CSc1ccc(S(=O)(=O)N2CCC(C(=O)NCc3ccncc3)CC2)cc1 | -5.08% (inactive) | 19.2% | – | –
O=C(c1c[nH]c(C(=O)C(Cl)(Cl)Cl)c1)c1ccccc1Cl | – | -14.7% | 25.9 µM (active) | –
COc1ccc(C(=O)NCCCc2ccccc2)cc1OC | 2.62% (inactive) | -16.4% | – | –
O=C(COC(=O)c1ccc(OC(F)F)cc1)NCCNC(=O)COC(=O)c1ccc(OC(F)F)cc1 | 1.33% (inactive) | -4.4% | – | –
O=C(O)c1cc(-c2ccccc2Cl)n(-c2ccccc2)n1 | 3.91% (inactive) | 19.7% | – | –
Cc1ccc(S(=O)(=O)N/N=C/c2ccc3nccnc3c2)cc1 | 9.08% (inactive) | -5.68% | – | –
CCOc1ccc(NS(=O)(=O)c2c(C)nc3sccn3c2=O)cc1 | -7.04% (inactive) | -0.288% | – | –
CCN(CC)S(=O)(=O)c1cc(C(=O)Nc2cc(C)on2)c(Cl)cc1Cl | -12% (inactive) | -16.4% | – | –
CC1CCN(S(=O)(=O)c2ccc3c(c2)N(CC(=O)NCCN2C(C)CCCC2C)C(=O)CS3)CC1 (stereo unspecified) | -11.8% (inactive) | – | – | –
O=C(CCCN1C(=O)/C(=C\c2cccs2)SC1=S)Nc1cc([N+](=O)[O-])ccc1O | – | – | – | inactive
Cc1ccc(/C=C2\Oc3cc(OC(=O)N4CCOCC4)ccc3C2=O)cc1 | 2.13% (inactive) | 0.311% | – | –
CCOc1ccc(Br)cc1S(=O)(=O)NCc1ccncc1 | 15.6% (inactive) | 3.33% | – | –
O=C(Cc1cccs1)N(CC1CCCO1)C1(C(=O)NC2CCCC2)CCCCC1 (stereo unspecified) | -0.959% (inactive) | -0.501% | – | –
COc1ccc(NC(=O)CCN2CCCC(C)C2)cc1 (stereo unspecified) | 0.0368% (inactive) | 17% | – | –
O=C(/C=C/c1ccccc1)NC(NC(=S)Nc1cccc(O)c1)C(Cl)(Cl)Cl (stereo unspecified) | 13.1% (inactive) | 11.8% | – | –
Cc1cccc(N(C)S(=O)(=O)c2ccc3[nH]c(=O)c(=O)[nH]c3c2)c1 | -8.22% (inactive) | -11.4% | – | –
COc1ccc(/C=C/C(=O)OCC(=O)c2c[nH]c3ccccc23)cc1 | 9.96% (inactive) | 4.45% | – | –
O=C(O)C1CC=CCC1C(=O)Nc1ccc(S(=O)(=O)N2CCCc3ccccc32)cc1 (stereo unspecified) | – | 4.45% | 23.1 µM (active) | –
CN1c2ccsc2C(O)=C(C(=S)Nc2ccccc2)S1(=O)=O | – | 15.4% | 18.4 µM (active) | –
CCCn1c(=O)[nH]c(=O)c2c1nc(-c1ccccc1OC(F)F)n2CCOC | 14.4% (inactive) | 1.56% | – | –
C/C(CC(O)c1ccc2ccccc2n1)=N/O (stereo unspecified) | – | 3.68% | 10.3 µM (active) | –
O=C(Nc1ccc(Cl)cn1)Nc1ccc(Cl)cn1 | – | – | – | inactive

SMILES | lipid storage change, negative = inhibition | cell number change | Potency | outcome
O=C(CN(c1ccccc1)S(=O)(=O)c1ccccc1)N/N=C/c1ccco1 | 11.2% (inactive) | 6.67% | – | –
COC(=O)c1cc(NC(=O)CN2CCN(C(C)=O)CC2)cc(C(=O)OC)c1 | -5.4% (inactive) | 15.4% | – | –
O=C(COC(=O)CNS(=O)(=O)c1cccc(Br)c1)NC(=O)Nc1ccc2c(c1)OCCO2 | 8.82% (inactive) | – | – | –
N#CCN1CCC/C1=C\[N+](=O)[O-] | 4.55% (inactive) | 11.9% | – | –
O=C(/C=C/c1cccc([N+](=O)[O-])c1)c1ccc2c(c1)OCCO2 | – | -6.34% | 18.4 µM (active) | –
COc1ccc(CNc2nc3ccccc3n2C)c(OC)c1 | -7.05% (inactive) | -4.3% | – | –
O=C(CSc1nc2ccccc2c(=O)[nH]1)Nc1ccc(S(=O)(=O)N2CCCC2)cc1 | 27.6% (inactive) | -0.593% | – | –
CN1CCN(c2ncnc3sc(-c4ccccc4)cc23)CC1 | 15% (inactive) | 24.2% | – | –
O=C(CC(Sc1ccc(Br)cc1)C(=O)O)c1ccc(F)cc1 (stereo unspecified) | -0.707% (inactive) | -1.05% | – | –
CCc1noc(C)c1C(=O)Nc1ccc(F)c(F)c1F | – | -3.41% | – | inactive
O=C(O)CSCc1nc2ccccc2[nH]1 | – | – | – | inactive
NC(=NCCc1ccccc1)NS(=O)(=O)c1cccs1 | -3.21% (inactive) | -0.301% | – | –
COc1ccccc1-n1c(SCC(=O)Nc2nnc(C)s2)nc2c(c1=O)SCC2 | 0.949% (inactive) | 4.2% | – | –
O=c1[nH]c2ccccc2nc1Cc1ccc(Cl)cc1 | – | 6.67% | – | inactive
COc1ccc(CN(CC(=O)NC2CCCC2)C(=O)CCC(=O)Nc2cc(C)on2)cc1 | 6.13% (inactive) | 2.01% | – | –
Nc1cc(OC(=O)c2c(F)cccc2Cl)nn1S(=O)(=O)c1ccccc1 | – | -4.17% | 0.517 µM (active) | –
S=C(Nc1ccc(Cl)cc1)NN1CCOCC1 | -0.69% (inactive) | -1.28% | – | –
Cc1ccc(S(=O)(=O)N2CCN(C(=O)CSc3ncn[nH]3)CC2)cc1 | – | 5.31% | 16.4 µM (active) | –
COc1ccc(CCNc2ncnc3sc(C)cc23)cc1OC | – | -27% | 4.11 µM (active) | –
CSc1cccc(NC(=O)C2CCN(S(=O)(=O)c3ccc4c(c3)NC(=O)CO4)CC2)c1 | – | – | – | inactive
Cc1ccc(C)c(NC(=O)CSc2nc(C)cc(C)c2C#N)c1 | – | -1.26% | – | inactive
CCO[C@@H]1OC(C(=O)NCc2nc3ccccc3[nH]2)=C[C@H](C)[C@H]1CCCO | -29% (inactive) | -18.5% | – | –
CC1CN(C(=O)COC(=O)c2ccc(NC(=O)CC#N)cc2)CC(C)O1 (stereo unspecified) | 1.66% (inactive) | -23.4% | – | –

SMILES | lipid storage change, negative = inhibition | cell number change | Potency | outcome
COc1ccc(CCNC(=O)C2CCN(S(=O)(=O)c3cnc[nH]3)CC2)cc1OC | 24.8% (inactive) | 4.12% | – | –
Cc1ccc(S(=O)(=O)N(C)/N=C/c2ccc(N(C)C)cc2)cc1 | 7.16% (inactive) | 12.7% | – | –
C=CCN1c2ccccc2[C@]23C[C@@H](C(=O)OC)N=C2NC(C(=O)OC)=C(C(=O)OC)[C@H]13 | – | 33.7% | – | inactive
CCOc1ncccc1C(=O)Nc1cccc(C(=O)Nc2cccc(S(=O)(=O)CCO)c2)c1 | -0.285% (inactive) | -9.36% | – | –
CCN1C(=O)[C@H]2[C@@H](c3ccc(-c4ccc(OC)cc4)c(OC)c3)N3CCCC[C@@]3(C(=O)OC)[C@H]2C1=O | – | -0.765% | 5.8 µM (active) | –
CCCCNc1c(-c2ccc(-c3cccc(Cl)c3)cc2)nc2ccccn12 | – | 5.08% | 23.1 µM (active) | –
O=C(NCc1ccccc1Cl)c1cccc(C(F)(F)F)c1 | -6.95% (inactive) | -20.2% | – | –
O=C(CNC(=O)c1ccco1)OCC(=O)c1ccc(Cl)cc1 | -4.23% (inactive) | 3.11% | – | –
O=C(COC(=O)c1cccc(S(=O)(=O)N2CCOCC2)c1)Nc1ncc(C(F)(F)F)cc1Cl | – | -11.5% | 23.1 µM (active) | –
C=CCNC(=S)NNC(=O)c1ccc(Br)cc1 | -0.112% (inactive) | -6.86% | – | –
Cc1ccc(C(=O)C[n+]2cc(Br)cc(Br)c2)cc1[N+](=O)[O-] | 6.01% (inactive) | 11.3% | – | –
Cc1onc(-c2ccccc2Cl)c1C(=O)N1CCCCCC1 | – | 0.806% | 25.9 µM (active) | –
Cc1cc(C)cc(N(CCC(=O)Nc2nnc(C)s2)S(=O)(=O)c2ccc(Cl)cc2)c1 | 13.3% (inactive) | -5.03% | – | –
CCc1ccc(C(=O)NNC(=O)c2ccc(OCC(=O)N3CCOCC3)c(OC)c2)cc1 | -4.56% (inactive) | -13.6% | – | –
Cc1ccc2[nH]c(=O)c(CN(CCCN(C)C)C(=S)NCCc3ccccc3)cc2c1 | -2.53% (inactive) | -4.82% | – | –
Cc1c(C(=O)n2cnc3ccccc32)cccc1[N+](=O)[O-] | 9.85% (inactive) | 23.4% | – | –
COc1ccc(/C=N/S(=O)(=O)c2ccc(C)cc2)cc1 | -20.7% (inactive) | – | – | –
CN1CCS/C1=C\C=C1/SC(=S)N(CC(=O)O)C1=O | – | 6.49% | – | inactive
CCOc1ccccc1NS(=O)(=O)c1ccc2c(c1)n(C)c(=O)c(=O)n2C | 0.5% (inactive) | -6.25% | – | –
C(=N\n1cnnc1)/c1ccc2c(c1)OCO2 | 3.76% [at 9.22 µM] (inactive) | 14.5% | – | –
COCCNC(=O)C12CC3CC(CC(Cl)(C3)C1)C2 | -8.46% (inactive) | 18% | – | –
COC(=O)c1c(NC(=O)CC2Nc3ccccc3NC2=O)sc(C)c1C (stereo unspecified) | -27% (inactive) | 18.7% | – | –
O=C(N/N=C/c1ccc(O)cc1)c1csc2c1CCCC2 | – | – | – | inactive

SMILES | lipid storage change, negative = inhibition | cell number change | Potency | outcome
O=C1C(Cl)=C(Nc2ccccc2)C(=O)c2ccccc21 | -20.8% (inactive) | -30.2% | – | –
O=C(C1COc2ccccc2O1)N1CCCC1 (stereo unspecified) | – | 0.347% | 6.51 µM (active) | –
COc1ccc(NC(C)=O)cc1S(=O)(=O)NC(Cc1ccccc1)C(=O)NCc1ccccc1C (stereo unspecified) | – | -19.4% | 1.84 µM (active) | –
Cc1nc2c(C(=O)NCc3cccs3)cnn2c(C)c1Cc1ccccc1 | – | -10.7% | – | inactive
O=C(CC1C(=O)NCCN1Cc1cccc(F)c1)NC1CCCCC1 (stereo unspecified) | -0.615% (inactive) | 13.2% | – | –
COc1ccc(NC(C)=O)cc1S(=O)(=O)Nc1ccc(OCc2ccccc2)cc1 | – | -6.41% | – | inactive
COc1cnc(-c2ccccc2)nc1Oc1cccc(C)c1C | 0.382% (inactive) | 7.32% | – | –
CNC(=S)N/N=C/c1c(C(=O)OC)cnn1-c1ccc(F)cc1F | -3.49% (inactive) | 9.07% | – | –
COc1ccc(NC(=S)N2CCC(C(=O)c3ccc(OC)cc3)CC2)cc1 | 10.2% (inactive) | -17.6% | – | –
Cc1nnsc1C(=O)NC1CCCc2c1cnn2-c1ccccc1F (stereo unspecified) | – | – | 4.11 µM (active) | –
Cn1c(-c2sc3cc(C(F)(F)F)cnc3c2-c2cccs2)n[nH]c1=S | -9.3% (inactive) | -11.9% | – | –
COc1ccccc1CC(=O)NCCc1c[nH]c2ccccc12 | – | 10.3% | 0.231 µM (active) | –
CCc1ccc(C(=O)Nc2ccc3c(c2)n(C)c(=O)n3C)cc1 | -15.8% (inactive) | -19.7% | – | –
O=C(O)CCc1ccc(-c2cccs2)n1NC(=O)c1ccc(O)cc1 | 10.7% (inactive) | 6.61% | – | –
CCOC(=O)CCc1c(C)nc2cc(-c3ccc(F)cc3)[nH]n2c1=O | – | -12% | – | inactive
Cc1cc(C(F)(F)F)n2ncc(C(=O)O)c2n1 | – | – | 14.6 µM (active) | –
C=CCOC(=O)C1=C(C)NC(=O)NC1c1cc2c(cc1Br)OCO2 (stereo unspecified) | – | -17.1% | – | inactive
O=C(NCc1ccco1)C1(c2ccc(Cl)cc2)CCCC1 | 1.83% (inactive) | 17% | – | –
CC12CCC(c3c(C(=O)O)nn(-c4ccc(F)cc4)c31)C2(C)C (stereo unspecified) | – | -9.61% | 16.4 µM (active) | –
Cc1ccc2c(CC(=O)NCc3cccs3)coc2c1 | 26.1% (inactive) | 20.1% | – | –
CCc1nc(SCC(=O)NCc2ccco2)c2c(=O)n(C)c(=O)n(C)c2n1 | – | – | – | inactive
CCCSc1nc(C)cc(=O)[nH]1 | -10.3% (inactive) | 7.07% | – | –
